Test results published in PubChem BioAssay (NCATS).
Values without a mark were called inactive. Records with an inconclusive call do not appear. The source made the active and inactive calls. Unless noted, calls follow the shape of the dose curve; as a rule, active = well fitted curve in the direction sought with a large enough effect; inconclusive = small, poorly fitted or top-dose-only effect, or another doubt; inactive = no such curve, though single readings can be large; an effect the other way counts as inactive or inconclusive.

Tests used:
[1] = target: Lysosomal acid glucosylceramidase (Homo sapiens) (UniProt P04062); test: Glucocerebrosidase-p2 (AID 348; in the data active = potency below about 10 µM; also: potency is read from the fitted curve at half-maximal effect); conditions: purified GBA, blue fluorogenic substrate, 40 min
Lysosomal acid glucosylceramidase (Homo sapiens), sequence (P04062 whole entry, looked up): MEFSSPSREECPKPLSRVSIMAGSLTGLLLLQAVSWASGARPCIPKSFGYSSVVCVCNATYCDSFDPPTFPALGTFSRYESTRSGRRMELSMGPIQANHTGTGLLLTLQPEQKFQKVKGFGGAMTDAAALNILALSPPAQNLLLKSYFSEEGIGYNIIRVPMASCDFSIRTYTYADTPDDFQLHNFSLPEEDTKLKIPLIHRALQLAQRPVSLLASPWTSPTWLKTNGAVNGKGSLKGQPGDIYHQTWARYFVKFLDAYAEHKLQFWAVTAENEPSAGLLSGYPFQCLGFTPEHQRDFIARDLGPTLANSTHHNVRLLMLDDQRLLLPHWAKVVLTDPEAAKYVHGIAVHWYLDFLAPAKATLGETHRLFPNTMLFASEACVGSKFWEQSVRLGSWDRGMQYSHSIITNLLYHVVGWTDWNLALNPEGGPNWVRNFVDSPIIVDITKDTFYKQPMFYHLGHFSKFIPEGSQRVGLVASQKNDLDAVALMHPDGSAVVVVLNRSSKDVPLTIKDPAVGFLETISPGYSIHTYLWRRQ
In short: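 Normal human glucocerebrosidase (0.2 nM) with blue fluorogenic substrate (80 uM final) in citrate/phosphate pH 5.9 with 10mM sodium taurocholate, 0.01% tween-20; 40 min RT, NaOH/glycine stop; fluorescence Ex 365/Em 440; AC50 from a titration from 0.6 nM upwards.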

[2] = AP1 Signaling Pathway (AID 357; active = well fitted curve in either direction with a large enough effect, not every such curve was filed as active;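 also: ME-180 reporter cells stimulated with EGF at its EC50 level; % is scaled to controls: 0 for no effect and ±100 for the full control effect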); conditions: ME-180 AP-1-bla reporter, EGF-induced, beta-lactamase ratio, 5 h; at 7.69 µM (top of the series) unless noted
In short: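 Modulation of EGF-driven AP-1 transcription was assessed with a beta-lactamase reporter in ME-180 cells. Compound and EC50 EGF were co-incubated 5 hours at 37 °C before 2.5-hour CCF4 loading at room temperature and dual-emission reading.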

[3] = target: Cytochrome P450 1A2 (Homo sapiens) (UniProt P05177); test: p450-cyp1a2 (AID 410; calls by dose curve; also: potency is read from the fitted curve at half-maximal effect); conditions: recombinant CYP1A2, luciferin-ME demethylation, luminescence; series mostly up to 57 µM
Cytochrome P450 1A2 (Homo sapiens), sequence (P05177 whole entry, looked up): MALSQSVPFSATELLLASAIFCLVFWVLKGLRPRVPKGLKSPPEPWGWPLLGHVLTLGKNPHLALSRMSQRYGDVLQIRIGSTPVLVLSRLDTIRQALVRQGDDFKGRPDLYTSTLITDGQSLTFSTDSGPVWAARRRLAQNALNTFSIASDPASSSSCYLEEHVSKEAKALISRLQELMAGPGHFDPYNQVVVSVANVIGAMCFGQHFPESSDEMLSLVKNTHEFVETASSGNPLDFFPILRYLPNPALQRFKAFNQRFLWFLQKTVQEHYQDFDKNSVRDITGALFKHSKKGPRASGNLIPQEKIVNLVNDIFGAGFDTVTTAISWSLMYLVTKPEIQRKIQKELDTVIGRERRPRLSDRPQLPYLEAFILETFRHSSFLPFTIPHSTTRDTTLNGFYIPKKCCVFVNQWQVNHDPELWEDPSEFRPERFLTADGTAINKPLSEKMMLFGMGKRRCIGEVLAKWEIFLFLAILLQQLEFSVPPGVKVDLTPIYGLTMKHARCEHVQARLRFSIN
In short: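 O-Demethylation of luciferin 6' methyl ether by human CYP1A2 is monitored as luciferase luminescence. Substrate sits at Km (100uM); enzyme is 20nM. Values are scaled to 57 uM furafylline as maximal inhibition.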

[4] = NFAT Signaling Pathway (AID 444; active = well fitted curve in either direction with a large enough effect, not every such curve was filed as active;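 also: carbachol stimulus at about its EC50 of 1 µM final; % is scaled to controls: 0 for no effect and ±100 for the full control effect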); conditions: Jurkat NFAT-bla M1, carbachol, beta-lactamase ratio, 5 h; at 7.69 µM (top of the series) unless noted
In short: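 Read-out: CCF4 FRET ratio (460 nm/530 nm) after 1 h RT dye loading, used for %activity and AC50 from titration series. Cells: Jurkat NFAT-β-lactamase/M1 line, treated with compound plus 1 uM carbachol for 5 h, 37 °C.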

[5] = Stat Signaling Pathway (AID 446; active = well fitted curve in either direction with a large enough effect, not every such curve was filed as active;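 also: ME-180 cervical cancer cells given 40 pM IL-6 alongside compound; SIE-controlled beta-lactamase reporter measured as 460/530 nm FRET emission ratio; % is scaled to controls: 0 for no effect and ±100 for the full control effect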); conditions: ME-180 (cervical carcinoma) SIE beta-lactamase reporter, IL-6 stimulated, 5 h; at 7.69 µM (top of the series) unless noted
In short: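 Emission at 460 and 530 nm (excitation 405 nm) reports SIE-controlled beta-lactamase in ME-180 cells. Cells received compound with 40 pM IL-6 for 5 hrs at 37 C; data scaled between 300 pM IL-6 and 125 nM JAK-inhibitor controls.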

[6] = target: Glucocorticoid receptor (Homo sapiens) (UniProt P04150); test: GR-GFP Redistribution (AID 450;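 active = compounds whose dose series gives a full or clear partial fitted curve of increased nuclear translocation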; also: potency is read from the fitted curve at half-maximal effect); conditions: U2OS GR-GFP nuclear translocation, laser cytometry, 2 h
Glucocorticoid receptor (Homo sapiens), sequence (P04150 whole entry, looked up, the tested form may be a part): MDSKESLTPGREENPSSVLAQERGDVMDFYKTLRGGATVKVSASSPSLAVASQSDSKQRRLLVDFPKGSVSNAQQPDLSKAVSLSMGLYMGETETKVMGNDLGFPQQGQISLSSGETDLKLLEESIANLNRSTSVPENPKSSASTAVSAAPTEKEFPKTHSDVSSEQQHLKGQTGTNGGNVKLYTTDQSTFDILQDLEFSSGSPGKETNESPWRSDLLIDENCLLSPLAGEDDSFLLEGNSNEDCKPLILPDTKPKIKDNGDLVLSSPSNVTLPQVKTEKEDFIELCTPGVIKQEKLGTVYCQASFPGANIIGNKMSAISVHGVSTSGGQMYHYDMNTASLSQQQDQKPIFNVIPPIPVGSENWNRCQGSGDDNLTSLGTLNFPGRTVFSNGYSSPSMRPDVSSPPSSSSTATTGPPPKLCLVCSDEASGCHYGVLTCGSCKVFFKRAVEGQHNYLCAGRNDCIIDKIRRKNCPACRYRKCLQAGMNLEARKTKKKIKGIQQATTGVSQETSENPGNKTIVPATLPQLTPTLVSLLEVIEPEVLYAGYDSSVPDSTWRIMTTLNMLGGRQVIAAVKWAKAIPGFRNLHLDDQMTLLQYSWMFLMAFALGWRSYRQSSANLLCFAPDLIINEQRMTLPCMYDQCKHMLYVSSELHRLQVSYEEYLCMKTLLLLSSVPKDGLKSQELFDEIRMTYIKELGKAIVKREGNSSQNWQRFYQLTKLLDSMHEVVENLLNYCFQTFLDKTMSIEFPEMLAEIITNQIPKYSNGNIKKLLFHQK

[7] = target: Glucocorticoid receptor (Homo sapiens) (UniProt P04150); test: GR-EFC Redistribution (AID 451; calls by dose curve; also: potency is read from the fitted curve at half-maximal effect); conditions: CHO-K1 GR-EFC translocation, beta-gal luminescence, 2 h
In short: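 Translocation of GR-ED fusion to nuclear EA restores b-gal, read by luminescence after 1 h room-temperature detection. Engineered CHO-K1 biosensor cells, 1,000/well, exposed 2 h at 37 C to titrations up to 46 uM final.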

[8] = target: Mitogen-activated protein kinase 10 (Mus musculus) (UniProt Q61831); test: JNK3 AlphaScreen Assay (AID 530; active = well fitted curve in either direction with a large enough effect, not every such curve was filed as active;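 also: kinase came from lysate of stimulated human HepG2 cells; signal reports phosphorylation of biotinylated GST-cJun 1-79 at Ser73 with 10 µM ATP; % is scaled to controls: 0 for no effect and ±100 for the full control effect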); conditions: JNK3 lysate, c-Jun phosphorylation; series mostly up to 57.1 µM
In short: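 qHTS titrations with 15 min compound pre-incubation before adding ATP (10 uM final). Read-out: AlphaScreen of Ser73-phosphorylated biotin-GST-cJun using HepG2 lysate JNK3 activated by IL-1β and TNFα.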

[9] = target: 3',5'-cyclic-AMP phosphodiesterase 4B (Homo sapiens) (UniProt Q07343); test: qHTS Assay for Inhibitors of PDE-IV (AID 607; active = well fitted activation curve with a large enough effect in the main read-out, with a control signal flat, not every such curve was filed as active; also: % of control where 0% means no effect); conditions: HEK293 ACTOne CNG channel cells, membrane potential fluorescence; series mostly up to 22.9 µM
3',5'-cyclic-AMP phosphodiesterase 4B (Homo sapiens), sequence (Q07343 whole entry, looked up): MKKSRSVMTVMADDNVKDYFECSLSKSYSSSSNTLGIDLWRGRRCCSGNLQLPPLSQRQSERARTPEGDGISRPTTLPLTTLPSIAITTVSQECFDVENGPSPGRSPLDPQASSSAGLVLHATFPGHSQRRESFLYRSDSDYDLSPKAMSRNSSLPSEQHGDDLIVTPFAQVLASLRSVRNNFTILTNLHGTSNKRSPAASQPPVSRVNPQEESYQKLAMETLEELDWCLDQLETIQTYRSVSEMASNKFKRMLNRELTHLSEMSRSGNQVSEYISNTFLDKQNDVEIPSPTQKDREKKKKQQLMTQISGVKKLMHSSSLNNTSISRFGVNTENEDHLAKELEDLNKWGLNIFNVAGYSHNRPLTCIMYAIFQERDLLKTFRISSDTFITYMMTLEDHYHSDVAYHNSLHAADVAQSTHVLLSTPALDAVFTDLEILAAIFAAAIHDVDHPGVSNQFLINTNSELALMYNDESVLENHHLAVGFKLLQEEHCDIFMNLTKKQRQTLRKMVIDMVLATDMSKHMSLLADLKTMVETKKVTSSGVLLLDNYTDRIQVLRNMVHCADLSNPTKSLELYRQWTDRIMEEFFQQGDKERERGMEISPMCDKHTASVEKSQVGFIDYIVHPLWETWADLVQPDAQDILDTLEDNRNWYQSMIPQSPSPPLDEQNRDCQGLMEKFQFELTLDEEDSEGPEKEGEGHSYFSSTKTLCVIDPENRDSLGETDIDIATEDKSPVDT
In short: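 The readout is membrane depolarisation from a cAMP-sensing CNG channel, detected with a potential dye at ex 535/em 590. Cells were HEK293-derived (endogenous PDE-IV) at 1000 cells/well, titrated up to 22.9 uM final.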

[10] = target: Dual specificity protein kinase CLK4 (Homo sapiens) (UniProt Q9HAZ1); test: qHTS Assay for Inhibitors of CDC-like Kinase 4 (Kinase-Glo Assay) (AID 1770); conditions: recombinant Clk4, Kinase-Glo ATP depletion luminescence; series mostly up to 66.7 µM; also: nearly all actives have a fitted effect of over 65% in size; also: potency is read from the fitted curve at half-maximal effect
Dual specificity protein kinase CLK4 (Homo sapiens), sequence (Q9HAZ1 whole entry, looked up): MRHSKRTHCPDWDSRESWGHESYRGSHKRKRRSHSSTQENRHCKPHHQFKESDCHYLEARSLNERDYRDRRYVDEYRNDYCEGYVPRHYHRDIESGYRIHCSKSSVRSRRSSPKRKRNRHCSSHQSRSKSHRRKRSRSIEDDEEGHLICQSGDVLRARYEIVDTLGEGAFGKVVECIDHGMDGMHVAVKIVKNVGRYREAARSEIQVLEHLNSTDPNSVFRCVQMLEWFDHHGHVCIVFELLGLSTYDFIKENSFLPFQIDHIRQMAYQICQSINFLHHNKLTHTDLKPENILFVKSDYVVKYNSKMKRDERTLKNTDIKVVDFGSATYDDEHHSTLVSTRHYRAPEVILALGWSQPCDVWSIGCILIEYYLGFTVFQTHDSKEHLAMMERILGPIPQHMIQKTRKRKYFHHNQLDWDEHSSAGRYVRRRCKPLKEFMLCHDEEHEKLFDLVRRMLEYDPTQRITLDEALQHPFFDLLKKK
In short: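 Substrate mix (RS peptide 100 uM, ATP 1 uM) dispensed, compound pinned in, then Clk4 added to 25 nM final. Incubated 4.5 h at RT; Kinase-Glo reagent added, luminescence read after 5 min.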

[11] = target: Dual specificity protein kinase CLK4 (Homo sapiens) (UniProt Q9HAZ1); test: qHTS Assay for Inhibitors of CDC-like Kinase 4 (ADP-FP Assay) (AID 1795); conditions: Transcreener ADP fluorescence polarization; series mostly up to 50 µM;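 also: recombinant human CLK4 phosphorylating RS repeat peptide at 1 µM ATP; % is scaled to controls: 0 for no effect and ±100 for the full control effect; nearly all actives have a fitted effect of over 60% in size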
In short: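 Clk4 6.25 nM; RS peptide 100 uM; ATP 1 uM; 25 mM Tris pH 7.5, 10 mM MgCl2; 1 h reaction. ADP detected via antibody/orange tracer FP displacement; TG003 positive control.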

[12] = target: Ubiquitin carboxyl-terminal hydrolase 1 (Homo sapiens) (UniProt O94782); test: Inhibitors of USP1/UAF1: Pilot qHTS (AID 504865); conditions: purified USP1/UAF1, Ub-rhodamine cleavage fluorescence; series mostly up to 54.9 µM; also: nearly all actives have a fitted effect of over 35% in size; also: potency is read from the fitted curve at half-maximal effect
Ubiquitin carboxyl-terminal hydrolase 1 (Homo sapiens), sequence (O94782 whole entry, looked up): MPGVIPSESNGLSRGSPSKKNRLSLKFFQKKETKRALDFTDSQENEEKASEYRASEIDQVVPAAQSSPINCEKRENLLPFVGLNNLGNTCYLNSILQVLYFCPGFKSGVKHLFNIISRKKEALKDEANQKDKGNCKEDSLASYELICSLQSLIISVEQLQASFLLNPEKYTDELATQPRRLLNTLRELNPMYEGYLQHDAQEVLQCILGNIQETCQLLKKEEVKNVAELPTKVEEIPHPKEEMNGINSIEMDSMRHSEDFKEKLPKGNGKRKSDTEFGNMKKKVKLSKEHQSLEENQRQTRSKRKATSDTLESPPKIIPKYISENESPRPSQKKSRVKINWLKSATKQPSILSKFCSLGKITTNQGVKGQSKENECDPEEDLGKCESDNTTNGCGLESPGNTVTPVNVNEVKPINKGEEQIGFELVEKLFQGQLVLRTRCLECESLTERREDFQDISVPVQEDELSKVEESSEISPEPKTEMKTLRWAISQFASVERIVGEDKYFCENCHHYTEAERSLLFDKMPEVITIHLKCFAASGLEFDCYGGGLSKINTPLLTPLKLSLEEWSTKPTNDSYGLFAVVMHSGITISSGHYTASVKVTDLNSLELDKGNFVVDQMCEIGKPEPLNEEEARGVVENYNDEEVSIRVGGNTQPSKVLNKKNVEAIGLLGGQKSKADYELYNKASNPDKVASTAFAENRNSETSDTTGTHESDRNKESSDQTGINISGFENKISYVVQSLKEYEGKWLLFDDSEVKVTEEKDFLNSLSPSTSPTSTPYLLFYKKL
In short: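 In 50mM HEPES pH 7.8 containing 0.5mM EDTA, 1mM TCEP, 0.1 mg/ml BSA and 0.01% Tween-20, 1nM USP1/UAF1 is exposed to compound for 15 min, then Ub-Rho (150nM final) is added and fluorescence is read over time.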

[13] = Primary qHTS for small molecule stabilizers of the endoplasmic reticulum resident proteome: Secreted ER Calcium Modulated Protein (SERCaMP) assay (AID 1508630); conditions: SH-SY5Y GLuc-SERCaMP (Gaussia luciferase released on ER calcium loss) secretion, thapsigargin, luminescence; series mostly up to 38.4 µM; also: % is scaled to controls: 0 for no effect and ±100 for the full control effect
In short: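 The SH-SY5Y reporter protocol was run at 3 concentrations up to 38.3 uM (primary) or 11 concentrations (follow-up): 16 h compound, 100 nM thapsigargin for 4 h, then extracellular luciferase luminescence.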

[14] = target: Cytochrome P450 3A4 (Homo sapiens) (UniProt P08684); test: qHTS Assay for Activators of Cytochrome P450 3A4 (AID 885); conditions: recombinant CYP3A4, Luciferin-PPXE luminescence, 60 min; series mostly up to 57.1 µM; also: nearly all actives have a fitted effect of over 65% in size
Cytochrome P450 3A4 (Homo sapiens), sequence (P08684 whole entry, looked up): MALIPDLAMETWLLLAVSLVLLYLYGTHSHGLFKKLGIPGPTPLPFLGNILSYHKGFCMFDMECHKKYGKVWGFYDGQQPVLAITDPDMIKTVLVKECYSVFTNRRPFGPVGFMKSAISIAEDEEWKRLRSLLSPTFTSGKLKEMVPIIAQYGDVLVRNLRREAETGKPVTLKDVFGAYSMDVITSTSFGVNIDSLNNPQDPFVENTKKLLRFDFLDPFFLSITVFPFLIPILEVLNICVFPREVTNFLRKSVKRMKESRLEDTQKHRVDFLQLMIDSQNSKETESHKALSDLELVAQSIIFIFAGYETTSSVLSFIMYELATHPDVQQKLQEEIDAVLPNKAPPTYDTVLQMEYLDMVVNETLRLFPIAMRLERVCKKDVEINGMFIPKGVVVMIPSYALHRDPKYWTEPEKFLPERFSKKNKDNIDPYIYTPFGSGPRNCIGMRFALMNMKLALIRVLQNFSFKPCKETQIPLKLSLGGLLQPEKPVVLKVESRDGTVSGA
In short: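 Activators are scored by enhanced luminescence from CYP3A4 conversion of luciferin-PPXE (25uM, equal to KM) to luciferin, after 60 min at RT with an NADPH-regenerating system.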

[15] = target: Cytochrome P450 3A4 (Homo sapiens) (UniProt P08684); test: qHTS Assay for Inhibitors and Substrates of Cytochrome P450 3A4 (AID 884); conditions: recombinant CYP3A4, Luciferin-PPXE luminescence; series mostly up to 57.1 µM; also: potency is read from the fitted curve at half-maximal effect; nearly all actives have a fitted effect of over 50% in size
In short: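 Luminescent readout of luciferin produced by CYP3A4 (20 nM) dealkylation of Luciferin-PPXE, 25 uM (its KM). NADPH-driven reaction ran 60 min at RT after 10 min compound preincubation; data scaled to 57 uM ketoconazole as 100% inhibition.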

[16] = target: Cytochrome P450 2C19 (Homo sapiens) (UniProt P33261); test: qHTS Assay for Inhibitors and Substrates of Cytochrome P450 2C19 (AID 899); conditions: recombinant CYP2C19, luciferin-H EGE luminescence; series mostly up to 57.1 µM; also: potency is read from the fitted curve at half-maximal effect; nearly all actives have a fitted effect of over 60% in size
Cytochrome P450 2C19 (Homo sapiens), sequence (P33261 whole entry, looked up): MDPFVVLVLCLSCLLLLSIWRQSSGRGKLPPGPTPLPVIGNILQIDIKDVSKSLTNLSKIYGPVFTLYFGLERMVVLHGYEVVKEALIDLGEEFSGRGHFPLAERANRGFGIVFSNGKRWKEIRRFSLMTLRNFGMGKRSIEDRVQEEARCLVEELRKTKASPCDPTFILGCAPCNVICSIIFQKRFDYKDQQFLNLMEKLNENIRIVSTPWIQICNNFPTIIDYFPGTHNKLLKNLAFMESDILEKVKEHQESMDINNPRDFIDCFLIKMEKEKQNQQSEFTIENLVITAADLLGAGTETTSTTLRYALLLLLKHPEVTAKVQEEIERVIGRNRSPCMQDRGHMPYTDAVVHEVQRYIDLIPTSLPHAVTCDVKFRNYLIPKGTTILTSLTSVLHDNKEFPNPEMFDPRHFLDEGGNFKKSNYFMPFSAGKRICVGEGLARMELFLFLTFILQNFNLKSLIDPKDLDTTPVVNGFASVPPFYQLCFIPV
In short: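 Luminescence readout of luciferin formed from 10uM Luciferin-H EGE (KM level) by 5 nM CYP2C19 in 50mM KPO4. 60 min NADPH-driven reaction at 37C after 10 min compound preincubation; data scaled to 57uM ketoconazole inhibition.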

[17] = target: Dual specificity protein kinase CLK4 (Homo sapiens) (UniProt Q9HAZ1); test: qHTS Assay for Inhibitors of CDC-like Kinase 4 (ADP-Glo Assay) (AID 1771); conditions: recombinant CLK4, ADP-Glo luminescence; series mostly up to 80 µM; also: nearly all actives have a fitted effect of over 70% in size; also: potency is read from the fitted curve at half-maximal effect
In short: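 Compounds are pin-transferred onto substrate mix (100 uM RS peptide, 1 uM ATP), then 25 nM Clk4 is added. After 1 hr at room temperature, ADP-Glo reagent runs 45 min, detection reagent 30 min, then luminescence is read.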

SMILES	Potency [1]	activity change, negative = inhibition [2] [%]	Potency [3]	activity change, negative = inhibition [4] [%]	activity, negative = inhibition [5] [%]	Potency [6] [µM]	Potency [7] [µM]	Potency [8]	Potency [9]	Potency [10]	Potency [11]	Potency [12]	outcome [13]	Potency [14]	Potency [15]	Potency [16]	Potency [17]
CCNc1ncc2nc(C)c(=O)n(C[C@H]3CCCO3)c2n1	> 11.4 µM	3.27	3.98 µM (active)	-7.96	-8.96	> 9.22	> 46	inactive	inactive	inactive	inactive	inactive	inactive	–	–	–	–
COc1ccc(-c2nc3cnc(N(C)C)nc3n(-c3ccccc3)c2=O)cc1	> 11.4 µM	0.239	–	3.47	3.24	> 9.22	> 46	inactive	–	inactive	inactive	inactive	inactive	–	–	–	–
COCCn1c(=O)c(-c2cc(F)cc(F)c2)nc2cnc(N(C)C)nc21	> 11.4 µM	3.27	5.01 µM (active)	-6.48	-2	> 9.22	> 46	inactive	inactive	inactive	inactive	inactive	inactive	–	–	–	–
FC(F)(F)c1ccccc1-c1cc(NCc2cccnc2)ncn1	> 11.4 µM	-2.3	3.98 µM (active)	4.08	-3	> 46	> 46	inactive	inactive	inactive	inactive	inactive	inactive	inactive	–	–	–
N#Cc1cccc(-c2cncnc2NCc2cccnc2)c1	> 11.4 µM	13	5.01 µM (active)	-3.61	6.63	> 46	> 46	inactive	inactive	inactive	inactive	inactive	inactive	inactive	1.26 µM (active)	3.98 µM (active)	–
COc1cccc(Nc2ncc3nc(-c4cccs4)c(=O)n(CCC#N)c3n2)c1	> 11.4 µM	-26.3	2.51 µM (active)	–	–	> 9.22	> 46	inactive	–	inactive	inactive	inactive	inactive	inactive	6.31 µM (active)	–	–
COCCn1c(=O)c(C)nc2cncnc21	> 11.4 µM	-8.48	15.8 µM (active)	3.43	-7.75	> 9.22	> 46	inactive	inactive	inactive	inactive	inactive	inactive	inactive	–	–	–
COc1cccc(-c2nccc(NCCc3c[nH]c4ccc(OC)cc34)n2)c1	6.96 µM (active)	–	–	-15.8	-25.8	–	> 46	inactive	–	25.1 µM (active)	–	inactive	inactive	–	–	–	28.2 µM (active)
COc1ccc2[nH]cc(CCNc3ccnc(-c4ccccc4C(F)(F)F)n3)c2c1	> 11.4 µM	-10.2	3.98 µM (active)	-1.93	-14.8	> 46	> 46	inactive	inactive	inactive	inactive	–	inactive	inactive	2 µM (active)	–	–
CN(C)c1ncc2nc(-c3cc(F)cc(F)c3)c(=O)n(-c3ccccc3)c2n1	> 11.4 µM	-8.03	0.316 µM (active)	9.84	12.5	> 9.22	> 46	inactive	inactive	inactive	inactive	inactive	inactive	–	–	–	–
N#Cc1cccc(-c2nc(NCc3cccs3)c3ccccc3n2)c1	> 11.4 µM	-7.71	0.316 µM (active)	-16.7	-29.9	> 46	> 46	inactive	–	inactive	inactive	–	inactive	inactive	3.98 µM (active)	–	–
CCNc1ncc2nc(-c3ccc(F)cc3)c(=O)n(C)c2n1	–	-8.75	–	-26	-0.235	> 9.22	> 46	inactive	inactive	inactive	–	inactive	inactive	–	–	–	inactive
COc1cccc(Nc2ncc3nc(-c4ccc(Cl)cc4)c(=O)n(C[C@H]4CCCO4)c3n2)c1	> 11.4 µM	-20.5	–	2.35	4.74	> 9.22	> 46	–	inactive	inactive	inactive	–	inactive	inactive	–	–	–
Cc1noc(C)c1-c1nc(NCCN2CCOCC2)c2ccccc2n1	–	-2.23	2.51 µM (active)	–	-0.501	> 46	> 46	inactive	inactive	inactive	inactive	inactive	inactive	inactive	–	7.94 µM (active)	–
Cc1noc(C)c1-c1nc(NCc2ccccc2)c2ccccc2n1	> 11.4 µM	-3.06	–	–	-4.57	> 46	> 46	inactive	–	inactive	inactive	6.31 µM (active)	inactive	–	–	–	–
CN(Cc1ccco1)c1nc(-c2ccoc2)nc2ccccc12	> 11.4 µM	-25.1	0.398 µM (active)	-18.3	-4.21	> 46	> 46	inactive	–	inactive	–	inactive	inactive	inactive	–	–	–
COc1ccc2[nH]cc(CCNc3ccnc(-c4ccoc4)n3)c2c1	> 11.4 µM	-23	0.501 µM (active)	-2.92	-23.2	> 46	> 46	inactive	inactive	14.1 µM (active)	–	inactive	inactive	inactive	3.16 µM (active)	0.501 µM (active)	–
